Screening results (PubChem)
Shn3 3UTR inh – Schnurri-3 reporter inhibition in Clone20 osteoblasts | AID 588674 | Clone20 osteoblast Shn3 3'UTR firefly luciferase, 24 h | inhibition, % at 12.5 µM | hit rate 0.52% among 360,000;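 active means mean inhibition of at least 75% with every replicate also reaching 75%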;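 further: 0% = median of neutral control wells and 100% = pilot-screen positive control compound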
LMP1 NFkB inh – reduces LMP1-driven NF-kappaB luciferase signal; LMP1-induced NF-kappaB luciferase reporter cells, luminescence; inhibition, % at 12.5 µM; hit rate 0.69% among 350,000; in the data active means inhibition above about 41%;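 further: 0% = neutral control wells and 100% = reference inhibitor control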
HIF-2a block – HIF-2a inhibition. 786-0 RCC cells HIF-2a reporter, luciferase luminescence, overnight. inhibition, % at 18.8 µM. hit rate 0.72% among 360,000. AID 624352;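 active means inhibition of the luminescence signal of 40% or more relative to plate controls, in a single-dose primary screen at 18.75 µM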
TROY signal inh – inhibitors of TROY-dependent NF-kB signaling; Q293 LMP1-TROYcd NF-kB luciferase reporter, 4 h; hit rate 0.98% among 360,000; inhibition, % at 10 µM; AID 1347056;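 active means compounds whose plate-normalised and pattern-corrected inhibition of the luciferase reporter signal at the single screening dose is 50% or more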
TRPM1 prom inh – reduces MITF-dependent TRPM1 promoter luciferase signal; SK-MEL-5 TRPM1 promoter luciferase, 24 h; inhibition, % at 12.5 µM; hit rate 0.83% among 330,000;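 active means mean inhibition across replicates of 60% or more, whatever share of single replicates reaches that level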
TWEAK Fn14 block – blocks TWEAK-Fn14 interaction in a reporter cell assay. AID 1159606. TWEAK-stimulated Fn14 reporter cells, luciferase luminescence, 8 h. hit rate 2% among 360,000. inhibition, % at 10 µM; in the data active means inhibition above about 50%
An asterisk follows results filed as active; ? = inconclusive; . = no result shown. Most compounds without a hit are left out; they make up all but 3.4% or so of the library.

SMILES | Shn3 3UTR inh | LMP1 NFkB inh | HIF-2a block | TROY signal inh | TRPM1 prom inh | TWEAK Fn14 block
C=CCc1c(C)nc2cc(-c3ccc(C)cc3)[nH]n2c1=O | -58 | 12 | -151 | 37 | -9 | 63*
C[C@@H](c1ccccc1)N1C[C@@H](COCc2ccccc2)Oc2cc(N3CC[C@H](O)C3)ccc2S1(=O)=O | . | . | 3 | 8 | . | 28
O=C(NC(Cc1c[nH]c2ccccc12)C(=O)N1CCOCC1)c1cccs1 (centres undefined) | -11 | -1 | 6 | -11 | 15 | 24
O=C(Nc1nc2ccccc2[nH]1)c1cccc(F)c1 | -20 | 0 | -134 | 11 | -4 | 36
O=C(NCCc1ccccc1)c1ccc2nccnc2c1 | -21 | 50* | 12 | 57* | 30 | 93*
COc1cc2nc(NC(=O)c3ccco3)sc(=O)c2cc1OC | 18 | 42* | -9 | -5 | -14 | 71*
CC1(C)CC(=O)C2=C(C1)NC(Nc1nc3ccccc3o1)=NC21CCCCC1 | -4 | -6 | 5 | 3 | 9 | 6
Cc1ccsc1/C=N/NC(=O)c1ccc2c(c1)OCCO2 | -20 | 59* | -77 | 7 | 3 | 70*
Cc1nc(SCc2nc3ccccc3[nH]2)c2oc3cc([N+](=O)[O-])ccc3c2n1 | -12 | -14 | 10 | 10 | 26 | 34
COc1ccc(N2CC(C(=O)N[C@@H](C)C(=O)NCCc3ccccc3)CC2=O)cc1 (some centres undefined) | -15 | 0 | -6 | -8 | -5 | 13
CC(=O)NC1C(O)OC(CO)C(O)C1O (centres undefined) | 97* | 80* | 9 | -1 | 2 | -7
O=C(CCNS(=O)(=O)c1ccc(Br)cc1)Nc1cccc(F)c1 | -13 | -8 | 15 | 4 | -1 | 99*
COc1cc(Nc2ccn3nc(-c4ccccc4Cl)cc3n2)cc(OC)c1OC | -6 | . | -365 | -7 | . | 61*
Cc1nn(-c2ccc(N3CCOCC3)nn2)c(C)c1CCC(=O)N1CCN(C)CC1 | 10 | 7 | 4 | -3 | 0 | 26
CN1C=Nc2c(ncn2C2CCC(CO)O2)C1O (centres undefined) | . | . | 4 | 0 | . | -4
Cc1ccsc1/C=N/N1CCN(Cc2ccccc2)CC1 | -24 | -14 | -190 | -23 | -45 | -22
Cc1ccc2nc(NNC(=O)c3ccc4c(c3)OCCO4)sc2c1 | -11 | -10 | -18 | 10 | . | 11
CC(C)NC(=O)C1Cc2c(-c3ccccc3Oc3ccccc3)ccnc2O1 (centres undefined) | -15 | . | 13 | 11 | . | 6
Cc1ccc(N=C/C(C(=O)C(F)(F)F)=C(\O)c2cccs2)cc1 | -1 | 0 | -237 | -42 | -112 | 83*
O=C(NCc1cccnc1)c1cc(C2CCCCN2C(=O)c2cccs2)on1 (centres undefined) | 13 | . | 3 | -7 | . | 19
COC(=O)N1C(=O)[C@@](c2ccccc2)(C(C)C)N1C(=O)OC | 17 | 7 | 11 | 19 | 3 | 61*
CCc1ccc2oc(C(=O)Nc3nonc3C)c(C)c2c1 | -75 | -42 | -210 | 35 | -53 | 37
N=C1C(c2nc(-c3ccc(F)cc3)cs2)=C(O)CN1Cc1ccc(Cl)cc1 | 0 | -18 | -3 | 3 | -10 | 106*
CCCc1nc2c(C)cc(C)cc2c(N)c1CC | 11 | -6 | 9 | 3 | -1 | -10
COc1ccccc1-n1cccc1C=O | 17 | 9 | 9 | 90* | 1 | 3
SMILES | Shn3 3UTR inh | LMP1 NFkB inh | HIF-2a block | TROY signal inh | TRPM1 prom inh | TWEAK Fn14 block
CCOC(=O)CCCCCC(=O)Nc1ccc2c(c1)C(=O)N([C@@H](C)CO)C[C@H](C)[C@H](CN(C)C(=O)Nc1ccc(F)cc1)OCCCC[C@H](C)O2 | 6 | 0 | 1 | 13 | . | 10
Cc1cccnc1NC(=O)CSc1nnc(CNC(=O)c2cccc([N+](=O)[O-])c2)n1C | 3 | -7 | 7 | 3 | 0 | 8
CCCCCn1nnnc1-c1nc2cc(C)c(C)cc2[nH]c1=O | . | . | 2 | -17 | . | -9
Cc1cnc(NC(=O)C2COc3ccccc3O2)s1 (centres undefined) | 34 | 26 | -2 | 60* | 34 | 95*
CCC(=O)NNc1nc2c(C)cc(C)cc2s1 | -20 | -5 | -32 | -15 | 1 | -6
COC(=O)C1(C(=O)OC)Cc2ccccc2N(S(=O)(=O)c2ccc(C)cc2)C1CC(C)=O (centres undefined) | . | . | 5 | . | . | .
CCCCn1c(-c2nonc2NC(=O)c2ccccc2Cl)nc2ccccc21 | 89* | 32 | -20 | 0 | 17 | -20
O=C(NC1CCSc2ccccc21)c1cccc(S(=O)(=O)N2CCOCC2)c1 (centres undefined) | 15 | 5 | -4 | -7 | -2 | -6
CCC1NC(=O)c2cccnc2-n2c1nc1cc(OC)c(OC)cc1c2=O (centres undefined) | -3 | -2 | 16 | -17 | . | 6
Cc1cc(C)n2nc(CNS(=O)(=O)c3cccc([N+](=O)[O-])c3)nc2n1 | 3 | 0 | 1 | -9 | -13 | 2
CNCCNC[C@H](Cc1cccc2ccccc12)NCCc1ccccc1 | -12 | -3 | 6 | 11 | -25 | -14
Cc1ccnc(NC(=O)/C=C/c2cccs2)c1 | -47 | 18 | -114 | -9 | -24 | 53*
CCC(c1ccccc1)c1noc(CCN(CC)CC)n1 (centres undefined) | 12 | -3 | -4 | -2 | . | -15
CCN(CC)CCC(=O)N1C/C(=C/c2ccccc2)C(=O)/C(=C\c2ccccc2)C1 | 75 | ? | 83* | 63* | . | 107*
CC1(C)CN(c2ccc(Br)cc2)C(=O)[C@H]1CC(=O)Nc1ccccc1 | 12 | -3 | 12 | -4 | . | 25
COC1=C(OC)C(=O)C(Sc2ccc3ccccc3c2)=CC1=O | 87* | 3 | 49* | 8 | 33 | 58*
CC(Sc1nc2ccccc2c(=O)n1C)C(=O)Nc1ccc2c(c1)OCCO2 (centres undefined) | 86* | 8 | 2 | 25 | 19 | 38
CCc1ccc2c(c1)C1(NN=C(c3ccc(C)cc3)S1)C(=O)N2 (centres undefined) | -5 | 40 | 89* | -24 | -1 | -28
O=C(NCC1CCOCC1)c1ccc(OC2CCN(Cc3ccccn3)CC2)cc1 | 6 | 58* | 18 | 2 | -9 | 2
CCCCCCCc1ccc(-c2ccc(O)cc2)nc1 | -45 | -38 | -213 | -63 | -41 | -24
O=C(c1ccc(CSc2nc3ccncc3[nH]2)cc1)N1CCN(c2cccc(Cl)c2)CC1 | 88* | 9 | -30 | 54* | . | 61*
O=C1OCCC1Sc1nnc(-c2ccc(Br)cc2)o1 (centres undefined) | 1 | 23 | 47* | -2 | 12 | 59*
c1ccc2c(c1)Cc1ccccc1O2 | -26 | -5 | -1 | -2 | -3 | -3
COc1cc(OC)cc(C(=O)N2CCN(Cc3ccccc3C(F)(F)F)CC2)c1 | 12 | 2 | 13 | -8 | -11 | -21
